Targets with a hit are over-represented here; the source holds about 7,900 in all. About 0.6% of all pairs of compound and target were hits. Values without a mark were called inactive.
Legend:
Assay in all cases: log2 fold change, soluble protein after heating vs DMSO (PISA); higher = thermal stabilisation; K562 cells, 10 uM, 30 min; active = over 0.2 and 3.5 SD of the protein, either way, in both replicates (recomputed)
[1] = compound: CC1=C(C=C(C=C1)NC(=O)C2=CC(=CC=C2)C(C)(C)C#N)NC3=CC4=C(C=C3)N=CN(C4=O)C
In short: (§1)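 K562 cells at 2×10^6 cells/mL were exposed to 10 μM compound for 30 min, then aliquots were heated for 3 min across 48°C-58°C, pooled, and extracted in PBS containing 0.5% NP-40 at 4°C. The supernatant after 21,000xg for 90 min was taken as soluble protein and measured by TMTpro 16plex LC-MS/MS with channel sums equalised. Thermal stability is reported relative to control samples, with values from duplicates. Fold changes are given on a log2 scale.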

[2] = compound: CC1=C(C=C(C=C1)NC(=O)C2=CC(=CC=C2)N(C)C)NC(=O)C3=CC=C(C=C3)O
In short: as §1

[3] = compound: CC1=CC=C(C=C1)SC2=C3C=C(SC3=CN=C2)C(=O)N
In short: as §1

[4] = compound: CC1=NC(=CC=C1)C2=C(N=C(N2)C(C)(C)C)C3=CC4=NC=CN=C4C=C3
In short: as §1

Nexturastat A = compound: CCCCN(Cc1ccc(C(=O)NO)cc1)C(=O)Nc1ccccc1 [Nexturastat A]
In short: as §1

vemurafenib = compound: CCCS(=O)(=O)Nc1ccc(F)c(C(=O)c2c[nH]c3ncc(-c4ccc(Cl)cc4)cc23)c1F [vemurafenib]
In short: as §1

[5] = compound: CCCS(=O)(=O)Nc1ccc(F)c(C(=O)c2c[nH]c3ncc(Cl)cc23)c1F
In short: as §1

barasertib = compound: CCN(CCCOc1ccc2c(Nc3cc(CC(=O)Nc4cccc(F)c4)[nH]n3)ncnc2c1)CCOP(=O)(O)O [barasertib]
In short: as §1

[6] = compound: CCCc1cc(C)[nH]c(=O)c1CNC(=O)c1cc(-c2ccnc(N3CCN(C)CC3)c2)cc2c1cnn2C(C)C
In short: as §1

givinostat = compound: CCN(CC)Cc1ccc2cc(COC(=O)Nc3ccc(C(=O)NO)cc3)ccc2c1 [givinostat]
In short: as §1

UniProt Q86UA6, sequence (Q86UA6 whole entry, looked up): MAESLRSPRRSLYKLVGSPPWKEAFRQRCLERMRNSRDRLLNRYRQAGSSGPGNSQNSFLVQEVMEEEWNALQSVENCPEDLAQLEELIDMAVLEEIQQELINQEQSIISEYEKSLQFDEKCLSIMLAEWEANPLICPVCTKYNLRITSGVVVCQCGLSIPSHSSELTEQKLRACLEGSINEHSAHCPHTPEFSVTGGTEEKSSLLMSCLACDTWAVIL
UniProt Q96ER3, sequence (Q96ER3 whole entry, looked up): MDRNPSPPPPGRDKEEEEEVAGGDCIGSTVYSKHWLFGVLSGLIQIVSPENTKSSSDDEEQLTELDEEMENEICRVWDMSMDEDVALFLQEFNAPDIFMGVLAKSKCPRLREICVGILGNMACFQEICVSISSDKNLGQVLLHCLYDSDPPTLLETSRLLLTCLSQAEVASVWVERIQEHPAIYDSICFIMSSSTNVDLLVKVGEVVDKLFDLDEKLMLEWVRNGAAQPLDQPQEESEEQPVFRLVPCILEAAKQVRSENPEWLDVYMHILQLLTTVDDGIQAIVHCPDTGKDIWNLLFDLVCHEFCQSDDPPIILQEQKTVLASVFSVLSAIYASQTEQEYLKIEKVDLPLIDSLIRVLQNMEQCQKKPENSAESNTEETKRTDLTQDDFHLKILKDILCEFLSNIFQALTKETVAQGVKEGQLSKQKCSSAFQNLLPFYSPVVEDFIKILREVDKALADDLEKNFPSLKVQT
UniProt O00560, sequence (O00560 whole entry, looked up): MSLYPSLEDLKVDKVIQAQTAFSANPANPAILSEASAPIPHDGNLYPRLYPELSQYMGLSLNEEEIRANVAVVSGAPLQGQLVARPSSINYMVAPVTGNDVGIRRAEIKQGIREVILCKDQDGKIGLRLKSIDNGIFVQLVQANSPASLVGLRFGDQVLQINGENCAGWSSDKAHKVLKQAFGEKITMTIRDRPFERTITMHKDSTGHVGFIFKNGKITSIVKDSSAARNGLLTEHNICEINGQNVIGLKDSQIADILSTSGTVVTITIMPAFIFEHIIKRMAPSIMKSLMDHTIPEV
UniProt A1X283, sequence (A1X283 whole entry, looked up): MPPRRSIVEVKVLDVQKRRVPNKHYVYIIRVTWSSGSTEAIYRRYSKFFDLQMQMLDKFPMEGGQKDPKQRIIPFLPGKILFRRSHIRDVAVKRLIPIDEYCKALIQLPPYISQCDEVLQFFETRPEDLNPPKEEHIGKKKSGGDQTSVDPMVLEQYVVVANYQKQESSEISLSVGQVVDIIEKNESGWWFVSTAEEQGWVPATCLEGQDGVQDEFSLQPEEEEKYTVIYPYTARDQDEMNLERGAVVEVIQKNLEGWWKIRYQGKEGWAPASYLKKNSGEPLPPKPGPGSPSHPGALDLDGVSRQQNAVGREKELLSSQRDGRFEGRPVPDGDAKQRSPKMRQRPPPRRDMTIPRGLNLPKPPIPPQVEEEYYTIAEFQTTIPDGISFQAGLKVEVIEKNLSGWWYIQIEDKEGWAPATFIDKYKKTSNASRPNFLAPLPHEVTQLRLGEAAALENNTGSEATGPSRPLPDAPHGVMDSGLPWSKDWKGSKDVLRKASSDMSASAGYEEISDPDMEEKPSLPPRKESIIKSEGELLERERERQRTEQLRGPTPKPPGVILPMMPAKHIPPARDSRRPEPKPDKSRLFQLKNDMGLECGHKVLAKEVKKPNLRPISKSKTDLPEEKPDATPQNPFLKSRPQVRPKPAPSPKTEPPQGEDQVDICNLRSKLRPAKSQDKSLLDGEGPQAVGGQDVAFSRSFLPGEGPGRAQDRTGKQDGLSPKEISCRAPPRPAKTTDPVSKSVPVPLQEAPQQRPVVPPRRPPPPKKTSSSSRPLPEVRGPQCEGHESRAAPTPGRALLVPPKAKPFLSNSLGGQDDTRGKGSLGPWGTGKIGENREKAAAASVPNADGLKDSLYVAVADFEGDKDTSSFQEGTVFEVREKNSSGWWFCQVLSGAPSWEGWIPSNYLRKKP
UniProt Q13796, sequence (Q13796 whole entry, looked up): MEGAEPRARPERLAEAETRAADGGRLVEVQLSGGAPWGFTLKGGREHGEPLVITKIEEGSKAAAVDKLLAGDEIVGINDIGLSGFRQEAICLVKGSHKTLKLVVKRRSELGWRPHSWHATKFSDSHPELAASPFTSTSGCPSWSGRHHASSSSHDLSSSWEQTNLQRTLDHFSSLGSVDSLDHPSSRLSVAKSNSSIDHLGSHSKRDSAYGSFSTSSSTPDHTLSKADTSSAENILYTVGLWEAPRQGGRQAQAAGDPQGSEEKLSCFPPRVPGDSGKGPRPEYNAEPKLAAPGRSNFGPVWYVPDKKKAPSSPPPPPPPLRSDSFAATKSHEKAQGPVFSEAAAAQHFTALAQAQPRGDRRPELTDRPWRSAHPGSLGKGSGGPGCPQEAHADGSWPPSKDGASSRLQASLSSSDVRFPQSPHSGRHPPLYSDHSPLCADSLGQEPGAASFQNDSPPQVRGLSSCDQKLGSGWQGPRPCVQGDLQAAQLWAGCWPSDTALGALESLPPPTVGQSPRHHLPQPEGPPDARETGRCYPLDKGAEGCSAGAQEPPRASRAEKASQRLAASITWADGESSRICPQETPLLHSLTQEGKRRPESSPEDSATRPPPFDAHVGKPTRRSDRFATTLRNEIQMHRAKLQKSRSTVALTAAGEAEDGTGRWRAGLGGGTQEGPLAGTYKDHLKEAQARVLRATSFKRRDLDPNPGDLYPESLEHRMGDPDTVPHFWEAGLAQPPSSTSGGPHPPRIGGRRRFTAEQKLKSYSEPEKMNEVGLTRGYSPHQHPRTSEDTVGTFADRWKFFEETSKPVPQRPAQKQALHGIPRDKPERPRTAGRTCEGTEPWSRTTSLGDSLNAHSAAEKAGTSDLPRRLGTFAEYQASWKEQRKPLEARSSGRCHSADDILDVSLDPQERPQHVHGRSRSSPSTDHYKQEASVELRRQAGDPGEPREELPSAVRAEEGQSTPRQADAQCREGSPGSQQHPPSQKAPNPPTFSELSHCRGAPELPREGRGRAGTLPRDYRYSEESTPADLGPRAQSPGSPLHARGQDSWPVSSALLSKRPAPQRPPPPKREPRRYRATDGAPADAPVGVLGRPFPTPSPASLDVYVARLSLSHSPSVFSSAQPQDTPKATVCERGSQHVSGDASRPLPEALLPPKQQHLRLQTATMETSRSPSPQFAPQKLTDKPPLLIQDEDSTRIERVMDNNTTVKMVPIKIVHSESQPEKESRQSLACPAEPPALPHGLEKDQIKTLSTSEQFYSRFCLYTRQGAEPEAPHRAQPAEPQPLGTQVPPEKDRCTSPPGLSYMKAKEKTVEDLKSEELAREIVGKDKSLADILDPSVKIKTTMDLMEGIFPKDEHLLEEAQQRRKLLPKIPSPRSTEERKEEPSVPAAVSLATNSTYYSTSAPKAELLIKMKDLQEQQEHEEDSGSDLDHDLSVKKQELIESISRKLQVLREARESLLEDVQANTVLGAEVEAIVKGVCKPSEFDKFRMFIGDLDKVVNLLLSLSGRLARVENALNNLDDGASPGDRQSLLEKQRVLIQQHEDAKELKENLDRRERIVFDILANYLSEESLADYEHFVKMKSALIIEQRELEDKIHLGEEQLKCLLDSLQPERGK
UniProt P60602, sequence (P60602 whole entry, looked up): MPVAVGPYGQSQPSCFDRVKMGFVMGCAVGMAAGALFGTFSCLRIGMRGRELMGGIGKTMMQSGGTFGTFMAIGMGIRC
UniProt Q01196, sequence (Q01196 whole entry, looked up): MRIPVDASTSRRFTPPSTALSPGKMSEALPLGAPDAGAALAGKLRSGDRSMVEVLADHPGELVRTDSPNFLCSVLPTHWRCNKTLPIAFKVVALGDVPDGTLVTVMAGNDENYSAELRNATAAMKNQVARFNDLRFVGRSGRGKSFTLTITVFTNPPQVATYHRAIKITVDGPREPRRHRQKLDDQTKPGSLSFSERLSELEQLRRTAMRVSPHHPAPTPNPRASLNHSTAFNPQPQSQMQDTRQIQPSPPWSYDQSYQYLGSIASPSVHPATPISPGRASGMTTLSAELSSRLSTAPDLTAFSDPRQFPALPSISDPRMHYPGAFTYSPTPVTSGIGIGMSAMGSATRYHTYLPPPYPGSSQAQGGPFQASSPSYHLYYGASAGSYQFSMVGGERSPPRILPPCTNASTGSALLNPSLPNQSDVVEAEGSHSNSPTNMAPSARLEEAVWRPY
UniProt Q15349, sequence (Q15349 whole entry, looked up): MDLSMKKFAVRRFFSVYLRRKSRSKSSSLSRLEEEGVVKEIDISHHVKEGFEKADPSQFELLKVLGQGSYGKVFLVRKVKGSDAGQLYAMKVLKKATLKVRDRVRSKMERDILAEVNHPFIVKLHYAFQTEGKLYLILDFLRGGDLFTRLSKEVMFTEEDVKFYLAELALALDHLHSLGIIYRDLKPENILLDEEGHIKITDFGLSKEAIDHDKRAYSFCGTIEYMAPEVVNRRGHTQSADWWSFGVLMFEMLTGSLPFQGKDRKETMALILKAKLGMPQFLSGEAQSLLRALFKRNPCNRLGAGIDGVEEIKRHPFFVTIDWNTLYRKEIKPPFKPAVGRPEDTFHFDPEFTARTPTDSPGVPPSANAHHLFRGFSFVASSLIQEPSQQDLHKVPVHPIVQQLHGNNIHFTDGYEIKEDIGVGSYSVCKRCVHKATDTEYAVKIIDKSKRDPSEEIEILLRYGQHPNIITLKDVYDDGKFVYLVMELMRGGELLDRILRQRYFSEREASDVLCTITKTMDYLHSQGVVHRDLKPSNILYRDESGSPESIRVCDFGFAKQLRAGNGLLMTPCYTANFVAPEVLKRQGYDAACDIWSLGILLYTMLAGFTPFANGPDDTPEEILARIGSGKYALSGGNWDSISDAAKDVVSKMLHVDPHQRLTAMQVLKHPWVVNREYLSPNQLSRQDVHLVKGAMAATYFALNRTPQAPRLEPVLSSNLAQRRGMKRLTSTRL
UniProt Q9BWJ5, sequence (Q9BWJ5 whole entry, looked up): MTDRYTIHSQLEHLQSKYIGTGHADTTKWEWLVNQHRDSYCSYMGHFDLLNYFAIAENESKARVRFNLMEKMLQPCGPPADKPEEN
UniProt P60903, sequence (P60903 whole entry, looked up): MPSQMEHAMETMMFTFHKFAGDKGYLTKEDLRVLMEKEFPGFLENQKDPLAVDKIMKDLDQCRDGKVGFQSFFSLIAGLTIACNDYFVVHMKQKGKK

Row | Target | log2 fold change [1] | log2 fold change [2] | log2 fold change [3] | log2 fold change [4] | log2 fold change (Nexturastat A) | log2 fold change (vemurafenib) | log2 fold change [5] | log2 fold change (barasertib) | log2 fold change [6] | log2 fold change (givinostat)
1 | RPAIN isoform 8 (UniProt Q86UA6) | 0.009 | 0.038 | -0.098 | 0.136 | -0.017 | -0.062 | 0.042 | 0.029 | – | –
2 | SAAL1 (UniProt Q96ER3) | 0.004 | -0.008 | 0.006 | 0.009 | -0.078 | -0.017 | 0.035 | 0.046 | -0.014 | -0.059
3 | RPS6KA2 isoform 2 (UniProt Q15349) | -0.087 | -0.229 | 0.159 | 0.011 | 0.009 | 0.037 | 0.026 | 0.064 | 0.023 | -0.148
4 | SIK3 (UniProt H0Y4E8) | 0.017 | 0.18 | -0.062 | -0.066 | – | -0.08 | -0.076 | – | -0.026 | 0.098
5 | RNF167 (UniProt Q9H6Y7) | 0.037 | 0.008 | -0.041 | 0.037 | -0.059 | 0.031 | -0.06 | 0.018 | -0.096 | 0.005
6 | RNF14 (UniProt Q9UBS8) | 0.039 | -0.034 | 0.004 | 0.05 | -0.04 | 0.026 | 0.04 | 0.036 | 0.029 | -0.07
7 | SAMD4B (UniProt Q5PRF9) | -0.501 (active) | -0.02 | 0 | -0.054 | 0.202 | – | -0.132 | 0.157 | – | 0.201
8 | RPA1 (UniProt P27694) | 0.028 | -0.047 | -0.002 | 0.05 | 0.044 | 0.039 | 0.125 | 0.068 | 0.104 | 0.069
9 | RFC3 (UniProt P40938) | -0.003 | -0.031 | 0.05 | 0.058 | -0.032 | 0.048 | 0.101 | -0.011 | 0 | -0.007
10 | RUNX1 isoform 8 (UniProt Q01196) | 0.236 | 0.018 | 0.059 | -0.045 | -0.231 | -0.026 | 0.046 | -0.058 | 0.088 | 0.076
11 | RAD50, A0A494C0Y7 | -0.005 | -0.03 | -0.063 | -0.041 | – | 0.045 | 0 | -0.171 | -0.244 | –
12 | SFXN5 (UniProt Q8TD22) | -0.013 | 0 | 0.049 | 0.024 | -0.026 | 0.135 | 0.012 | 0.057 | 0.012 | 0.124
13 | RRP12 (UniProt Q5JTH9) | 0.036 | -0.012 | 0.094 | -0.043 | 0.371 | -0.087 | -0.012 | -0.018 | 0.074 | 0.209
14 | RCOR3 isoform 3 (UniProt Q9P2K3) | -0.12 | -0.046 | 0.051 | 0.012 | – | 0.025 | 0.031 | 0.098 | -0.022 | 0.075
15 | SESN2 (UniProt P58004) | 0.166 | -0.069 | -0.017 | -0.031 | 0.094 | 0.194 | 0.186 | 0.119 | 0.19 | 0.046
16 | SKP1 (UniProt P63208) | 0.095 | 0.048 | 0.094 | 0.017 | -0.052 | -0.036 | 0.008 | -0.021 | -0.032 | -0.05
17 | SAMSN1 isoform 3 (UniProt Q9NSI8) | 0.014 | -0.011 | 0.029 | 0.017 | -0.027 | -0.001 | 0.029 | 0.042 | 0 | 0.02
18 | RMC1 (UniProt Q96DM3) | 0.037 | 0.001 | -0.051 | 0.024 | -0.031 | 0.061 | 0.031 | 0.039 | 0.021 | -0.013

Row | Target | log2 fold change [1] | log2 fold change [2] | log2 fold change [3] | log2 fold change [4] | log2 fold change (Nexturastat A) | log2 fold change (vemurafenib) | log2 fold change [5] | log2 fold change (barasertib) | log2 fold change [6] | log2 fold change (givinostat)
19 | SAP30 (UniProt O75446) | -0.292 | – | -0.078 | -0.164 | 0.025 | 0.04 | -0.157 | – | 0.037 | 0.019
20 | RNF220 isoform 3 (UniProt Q5VTB9) | – | – | 0.385 | – | – | – | 0.201 | – | – | -0.059
21 | S100A10 (UniProt P60903) | 0.128 | – | 0.181 | – | – | – | -0.086 | 0.113 | – | –
22 | SLC12A5 (UniProt Q9H2X9) | 0.074 | – | 0.108 | 0.198 | 0.001 | -0.105 | 0.081 | -0.004 | -0.018 | 0.016
23 | SHROOM2 (UniProt Q13796) | -0.104 | – | 0.011 | -0.206 | 0.763 (active) | -0.078 | -0.179 | 0.071 | -0.207 | 0.238
24 | SCLT1 (UniProt Q96NL6) | -0.057 | – | – | -0.161 | – | 0.045 | – | 0.049 | 0.01 | –
25 | RICTOR isoform 3 (UniProt Q6R327) | -0.09 | – | 0.074 | – | 0.25 | – | 0.018 | – | – | -0.057
26 | ROMO1 (UniProt P60602) | 0.087 | -0.011 | 0.005 | – | -0.066 | – | -0.017 | -0.036 | -0.082 | -0.027
27 | SDCBP isoform 2 (UniProt O00560) | 0.06 | -0.058 | 0.004 | – | 0.149 | – | 0.076 | 0.046 | -0.048 | -0.008
28 | RABGAP1L isoform 5 (UniProt Q5R372) | -0.106 | – | -0.047 | -0.055 | -0.009 | – | -0.016 | 0 | -0.197 | -0.013
29 | RPS6KA5 (UniProt O75582) | – | -0.039 | 0.029 | -0.017 | 0.013 | – | 0.121 | – | 0.237 | 0.025
30 | RBMY1E (UniProt A6NEQ0) | – | 0.009 | 0.183 | 0.075 | – | – | 0.082 | 0.135 | -0.023 | 0.059
31 | SH3PXD2B (UniProt A1X283) | -0.029 | – | – | – | -0.052 | -0.145 | – | 0.043 | 0.187 | -0.548 (active)
32 | RNF185 (UniProt Q96GF1) | – | -0.055 | -0.074 | – | – | 0.009 | 0.1 | 0.055 | -0.081 | -0.013
33 | SEPTIN5 (UniProt G3XAH0) | -0.002 | -0.046 | 0.04 | – | -0.255 (active) | 0.058 | 0.023 | 0.002 | -0.009 | 0.014
34 | SF3B5 (UniProt Q9BWJ5) | 0.003 | – | 0.072 | 0.111 | 0.042 | -0.055 | -0.027 | -0.12 | -0.009 | 0.129
35 | SLC1A3 (UniProt P43003) | – | -0.047 | 0.043 | – | -0.099 | -0.043 | -0.095 | -0.01 | -0.127 | -0.1

Source: the supplement of paper PMC10849652
